For 23 compounds, inhibition results are on record in PubChem BioAssay.

A number with no mark means an inactive call. Calls of active or inactive are those of the source.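 The calls were made as follows, unless noted: active = mean inhibition above 46.68%, the untreated control wells mean plus 3 SD; inactive = the rest.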

In assay [1] the target is Nuclear receptor coactivator 3 (Homo sapiens) (UniProt Q9Y6Q9). In words: SRC3 coactivator transcriptional activity inhibitors, confirmation, cell-based, luminescence, quadruplicate (AID 588792;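 active = mean inhibition over 43.08%, the solvent-only control mean plus 3 SD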;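 also: 0% = DMSO treated cells and 100% = gossypol at 36 µM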). The following applies: HEK293 GAL4-SRC3 luciferase reporter, at 3.6 µM, stronger effect = higher value. On the technique in general: Reporter assays use an easily measured gene product as a stand-in for the process of interest.
Nuclear receptor coactivator 3 (Homo sapiens), sequence (Q9Y6Q9 whole entry, looked up, the tested form may be a part): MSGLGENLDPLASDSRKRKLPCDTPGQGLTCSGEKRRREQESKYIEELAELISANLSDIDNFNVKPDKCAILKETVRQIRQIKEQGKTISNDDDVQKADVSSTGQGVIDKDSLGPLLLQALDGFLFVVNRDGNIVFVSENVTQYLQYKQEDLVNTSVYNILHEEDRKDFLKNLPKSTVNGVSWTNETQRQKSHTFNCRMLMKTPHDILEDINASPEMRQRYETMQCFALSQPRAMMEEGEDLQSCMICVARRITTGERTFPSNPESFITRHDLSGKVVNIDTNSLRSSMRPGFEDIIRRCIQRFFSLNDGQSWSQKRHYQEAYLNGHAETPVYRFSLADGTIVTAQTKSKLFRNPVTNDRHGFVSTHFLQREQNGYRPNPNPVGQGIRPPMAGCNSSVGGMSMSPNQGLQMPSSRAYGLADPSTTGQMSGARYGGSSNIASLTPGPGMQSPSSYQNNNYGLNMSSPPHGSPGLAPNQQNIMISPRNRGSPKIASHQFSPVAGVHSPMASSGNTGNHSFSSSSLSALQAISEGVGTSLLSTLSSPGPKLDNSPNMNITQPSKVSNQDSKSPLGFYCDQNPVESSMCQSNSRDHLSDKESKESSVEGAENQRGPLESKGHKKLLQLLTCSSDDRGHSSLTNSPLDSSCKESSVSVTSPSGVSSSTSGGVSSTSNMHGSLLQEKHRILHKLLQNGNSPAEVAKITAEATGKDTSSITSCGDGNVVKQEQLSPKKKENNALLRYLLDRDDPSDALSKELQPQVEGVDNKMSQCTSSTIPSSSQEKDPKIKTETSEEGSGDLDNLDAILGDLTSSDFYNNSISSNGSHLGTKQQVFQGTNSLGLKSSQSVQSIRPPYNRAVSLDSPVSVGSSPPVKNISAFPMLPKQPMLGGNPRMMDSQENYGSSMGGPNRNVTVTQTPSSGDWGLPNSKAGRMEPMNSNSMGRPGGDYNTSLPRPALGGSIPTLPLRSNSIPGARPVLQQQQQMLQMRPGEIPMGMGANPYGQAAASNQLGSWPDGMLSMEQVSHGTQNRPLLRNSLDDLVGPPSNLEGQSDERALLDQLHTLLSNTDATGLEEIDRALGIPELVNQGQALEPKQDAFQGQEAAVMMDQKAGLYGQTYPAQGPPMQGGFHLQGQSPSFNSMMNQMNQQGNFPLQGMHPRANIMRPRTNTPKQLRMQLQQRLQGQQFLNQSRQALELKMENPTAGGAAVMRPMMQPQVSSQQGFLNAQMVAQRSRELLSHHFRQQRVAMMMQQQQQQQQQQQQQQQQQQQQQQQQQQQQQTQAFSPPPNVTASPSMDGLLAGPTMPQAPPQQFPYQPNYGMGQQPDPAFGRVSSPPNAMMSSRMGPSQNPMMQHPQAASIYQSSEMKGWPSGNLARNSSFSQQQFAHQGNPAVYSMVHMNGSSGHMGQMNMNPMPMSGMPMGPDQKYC

In assay [2] the test system is transactivating tegument protein VP16 (Human herpesvirus 1), Gal4-VP16 luciferase reporter. In words: VP16 transactivation inhibitors, counter-screen for SRC3 inhibitor project, cell-based, luminescence, high throughput (AID 588794; in the data active = inhibition above about 30%). The following applies: mammalian cells, VP16-driven luciferase reporter luminescence; at 3.6 µM; stronger effect = higher value. On the technique in general: Counterscreens check selectivity or assay interference.

Assay [3] addresses Nuclear receptor coactivator 1 (Homo sapiens) (UniProt Q15788). The experiment in a line: SRC1 coactivator transcriptional activity inhibitors, confirmation, cell-based, luminescence, quadruplicate (AID 588820).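 Also: 0% = DMSO wells and 100% = gossypol 36 µM treated wells.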 The settings on record: HEK293 GAL4-SRC1 luciferase reporter, at 3.6 µM, stronger effect = higher value.
A short description of assay [4]: VP16 transactivation inhibitors, counter-screen for SRC1 inhibitor project, cell-based, luminescence, high throughput (AID 588824; in the data active = inhibition above about 25%). The following applies: cell-based VP16 transactivation luciferase luminescence; at 3.6 µM; stronger effect = higher value.

Nuclear receptor coactivator 1 (Homo sapiens), sequence (Q15788 whole entry, looked up, the tested form may be a part): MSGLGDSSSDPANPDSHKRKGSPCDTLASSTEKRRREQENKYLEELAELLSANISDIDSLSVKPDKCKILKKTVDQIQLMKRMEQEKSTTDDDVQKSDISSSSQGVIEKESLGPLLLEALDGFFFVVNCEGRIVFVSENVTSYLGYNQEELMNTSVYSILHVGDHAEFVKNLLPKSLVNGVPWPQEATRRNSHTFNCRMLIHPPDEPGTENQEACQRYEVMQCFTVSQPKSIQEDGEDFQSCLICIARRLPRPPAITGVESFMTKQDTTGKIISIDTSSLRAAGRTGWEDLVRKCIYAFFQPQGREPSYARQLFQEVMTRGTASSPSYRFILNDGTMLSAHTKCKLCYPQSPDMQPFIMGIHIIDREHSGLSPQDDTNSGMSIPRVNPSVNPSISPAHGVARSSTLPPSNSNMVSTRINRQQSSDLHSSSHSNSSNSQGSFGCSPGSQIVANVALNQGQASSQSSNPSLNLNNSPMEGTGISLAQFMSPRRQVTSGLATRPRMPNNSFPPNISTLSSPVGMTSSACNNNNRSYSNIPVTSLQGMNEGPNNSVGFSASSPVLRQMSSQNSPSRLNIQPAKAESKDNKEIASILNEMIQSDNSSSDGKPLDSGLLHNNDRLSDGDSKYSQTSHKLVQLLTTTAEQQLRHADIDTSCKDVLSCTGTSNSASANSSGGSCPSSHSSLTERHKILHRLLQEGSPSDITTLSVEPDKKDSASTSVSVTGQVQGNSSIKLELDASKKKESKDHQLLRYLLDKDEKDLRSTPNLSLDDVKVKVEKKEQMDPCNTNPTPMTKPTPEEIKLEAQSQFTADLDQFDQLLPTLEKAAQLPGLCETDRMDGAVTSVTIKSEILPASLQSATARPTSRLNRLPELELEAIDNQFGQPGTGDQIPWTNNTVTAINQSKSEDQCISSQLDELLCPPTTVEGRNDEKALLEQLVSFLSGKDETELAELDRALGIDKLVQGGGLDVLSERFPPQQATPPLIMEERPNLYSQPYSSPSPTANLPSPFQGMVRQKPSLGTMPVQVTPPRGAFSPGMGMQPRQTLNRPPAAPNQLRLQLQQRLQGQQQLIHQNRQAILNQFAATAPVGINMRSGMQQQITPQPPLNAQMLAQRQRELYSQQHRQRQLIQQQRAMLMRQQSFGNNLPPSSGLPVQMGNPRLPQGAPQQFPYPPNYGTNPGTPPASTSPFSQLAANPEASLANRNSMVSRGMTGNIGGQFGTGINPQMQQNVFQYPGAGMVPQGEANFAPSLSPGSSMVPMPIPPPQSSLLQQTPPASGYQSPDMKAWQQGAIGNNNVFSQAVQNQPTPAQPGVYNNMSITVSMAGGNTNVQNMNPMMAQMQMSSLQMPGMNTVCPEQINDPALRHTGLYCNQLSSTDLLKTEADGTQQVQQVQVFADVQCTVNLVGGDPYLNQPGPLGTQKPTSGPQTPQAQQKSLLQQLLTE

`O=C(Nc1nc(-c2ccc3ccccc3c2)cs1)C1CCN(S(=O)(=O)c2cccs2)CC1`: the inhibition (in general, the drop in the measured response relative to a control, in per cent) was 8.55% in assay [1], 32.2% (active) in assay [2], -6.77% in assay [3] and 33.2% (active) in assay [4].

As for `CCCCC(=O)NC(c1ccc(N(C)C)cc1)c1ccc2cccnc2c1O` (configuration not stated), the inhibition in assay [1] was 58.5% (active); in assay [2], 43.9% (active); in assay [3], 48% (active); in assay [4] it was 55.9% (active).

For the compound `CC(C)c1ccc(-c2csc3ncnc(N4CCN(C)CC4)c23)cc1`, the inhibition is 42.1% in assay [1], 35.5% (active) in assay [2], 42.8% in assay [3] and 32.9% (active) in assay [4].

For the compound `N=c1c2c(-c3ccccc3)c(-c3ccccc3)n(Cc3ccccc3)c2ncn1CCCO`, the inhibition is 12% in assay [1], 53.2% (active) in assay [2], 42.6% in assay [3] and 51% (active) in assay [4].

In the case of `O=C(NNc1ccccc1)C(=O)NNc1ccccc1`, the inhibition in assay [1] is 25.6%; in assay [2] it was 49.3% (active); in assay [3] it was 8.21%; in assay [4], 48.9% (active).

Regarding `CN1CCN(c2ncnc3scc(-c4ccccc4Cl)c23)CC1`, the inhibition in assay [1] was 59.6% (active); in assay [2], 41.5% (active); in assay [3], 55.4% (active); in assay [4], 44.3% (active).

As to `COc1ccc(-c2cn[nH]c2-c2ccc(OCc3ccc([N+](=O)[O-])cc3)cc2O)cc1`, the inhibition in assay [1] is 33.1%; in assay [2] it was 34% (active); in assay [3] it was 39.1%; in assay [4], 27.4% (active).

On to `CC(=O)Nc1ccc(S(=O)(=O)c2ccnc3cc(Cl)ccc23)cc1`, for which the inhibition is 52.9% (active) in assay [1], 44.1% (active) in assay [2], 47% (active) in assay [3] and 39.2% (active) in assay [4].

Turning to `CN(C)S(=O)(=O)c1ccc(-c2csc(N/N=C/c3ccco3)n2)cc1`, the inhibition was -2.21% in assay [1], 16.7% in assay [2], -22.3% in assay [3] and 20.1% in assay [4].

For the compound `O=[N+]([O-])c1cccc2c1ccc1ncccc12`, the inhibition in assay [1] was 33%; in assay [2] it was 11.7%; in assay [3], 36%; in assay [4], 15.9%.

In the case of `O=C(Nc1ccc(Cn2cccn2)cc1)c1ccc(COc2cccc(Br)c2)cc1`, the inhibition in assay [1] is 1.93%; in assay [2], 42.6% (active); in assay [3], -34.7%; in assay [4] it was 30.4% (active).

Consider `Cc1c(-c2ccccc2)oc2c(C(=O)N3CCN(c4ccc([N+](=O)[O-])cc4)CC3)cccc2c1=O`, for which the inhibition in assay [1] was 54.4% (active); in assay [2], 32.5% (active); in assay [3], 45.9%; in assay [4] it was 27.3% (active).

Take `CCOc1cc(C(N)=O)cc(Br)c1OC`: the inhibition in assay [1] was 29.6%; in assay [2], 20.8%; in assay [3], 29.3%; in assay [4], 14.2%.

Take `COc1ccc(NS(=O)(=O)c2ccc(NC(=O)c3ccc(N(C)S(C)(=O)=O)cc3)cc2)c(OC)c1`: the inhibition in assay [1] was 12.3%; in assay [2], 37% (active); in assay [3], -6.59%; in assay [4], 36.6% (active).

With `CC(C)(C)OC(=O)NCC(=O)Oc1cc2oc(=O)cc(-c3ccccc3)c2cc1Cl`, the inhibition in assay [1] is 21.9%; in assay [2], 15.7%; in assay [3] it was 21.3%; in assay [4], 15.3%.

As to `COc1ccc(C(C(=O)NC2CCCCC2)N(C(=O)CCl)c2ccc(C)cc2)cc1` (configuration not stated), the inhibition in assay [1] was 71.8% (active); in assay [2], 52.9% (active); in assay [3] it was 35.7%; in assay [4] it was 49.2% (active).

For `O=C(C1CCC(CNS(=O)(=O)c2cccs2)CC1)N1CCN(c2ccc(Cl)cc2)CC1` (configuration not stated), the inhibition in assay [1] was 13.8%; in assay [2] it was 30.5% (active); in assay [3], 14.9%; in assay [4], 34.6% (active).

Consider `CCN(CC)CCCNc1ccc2ncn3c4ccc(O)cc4c(=O)c1c23`, for which the inhibition in assay [1] was 16.5%; in assay [2], 51.3% (active); in assay [3], 47.9% (active); in assay [4], 49.9% (active).

Consider `CN(C)C=Nc1c(C(=O)c2ccccc2)sc2nccc(N(C)C)c12`, for which the inhibition in assay [1] is 20.3%; in assay [2], 16.3%; in assay [3], 30.8%; in assay [4], 16.9%.

With `O=C(N/N=C/c1sc(N2CCOCC2)nc1-c1ccccc1)c1cccc(S(=O)(=O)N2CCCC2)c1`, the inhibition was 53.4% (active) in assay [1], 67% (active) in assay [2], 50.8% (active) in assay [3] and 72% (active) in assay [4].

As for `O=C(Nc1ccc(N2CCN(C(=O)c3ccccc3F)CC2)cc1)c1cncc(Br)c1`, the inhibition in assay [1] is 64.7% (active); in assay [2], 37.8% (active); in assay [3] it was 34.5%; in assay [4], 48% (active).

Consider `Cc1nc(N2CCC(C(N)=O)CC2)c2c(-c3cccs3)csc2n1`, for which the inhibition in assay [1] was 38%; in assay [2], 25.8%; in assay [3] it was 34.9%; in assay [4], 18.9%.

On to `CCC(=O)c1ccc(Oc2nc3c(c(=O)n(C)c(=O)n3C)n2CC)cc1`, for which the inhibition is 26.3% in assay [1], 19.6% in assay [2], 29.4% in assay [3] and 20.9% in assay [4].
